According to PubChem BioAssay (NCATS):
Results filed as inconclusive are left out. The source made the active and inactive calls. Calls follow the shape of the dose curve; as a rule, active = well fitted curve in the direction sought with a large enough effect; inconclusive = small, poorly fitted or top-dose-only effect, or another doubt; inactive = no such curve, though single readings can be large; an effect the other way counts as inactive or inconclusive.

Key:
[1] = molecular target: Metallo-beta-lactamase type 2 (Klebsiella pneumoniae) (UniProt C7C422); assay: qHTS to identify inhibitors of the New Delhi Metallo-beta-lactamase (NDM): assay validation screen against the NCATS LOPAC Collection (AID 1794843);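 also: nitrocefin turnover by NDM-1 measured as 485 nm absorbance at plateau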
Sequence of Metallo-beta-lactamase type 2 (Klebsiella pneumoniae) (C7C422 whole entry, looked up): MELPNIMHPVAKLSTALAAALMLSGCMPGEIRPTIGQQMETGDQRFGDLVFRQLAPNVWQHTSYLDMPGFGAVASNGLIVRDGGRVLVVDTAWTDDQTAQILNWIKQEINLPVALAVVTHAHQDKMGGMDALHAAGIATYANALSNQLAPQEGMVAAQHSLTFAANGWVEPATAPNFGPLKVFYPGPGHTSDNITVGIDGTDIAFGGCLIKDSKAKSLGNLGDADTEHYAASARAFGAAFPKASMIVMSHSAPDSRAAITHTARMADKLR
Method in brief: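 NDM-1 at 2 nM final in 50 mM HEPES pH 7.0 with 1 uM ZnSO4 and 0.01% Tween20 was preincubated with library compounds in DMSO. Nitrocefin (50 uM stock) was then added, and absorbance at 485 nm was read at the kinetic plateau.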

[2] = molecular target: Glutathione peroxidase 1 (Homo sapiens) (UniProt P07203); assay: Primary qHTS Assay for Inhibitors of Recombinant Selenoprotein Glutathione Peroxidase 1 (GPX1) (AID 1845191); also: nearly all actives have a fitted effect of over 65% in size
Sequence of Glutathione peroxidase 1 (Homo sapiens) (P07203 whole entry, looked up): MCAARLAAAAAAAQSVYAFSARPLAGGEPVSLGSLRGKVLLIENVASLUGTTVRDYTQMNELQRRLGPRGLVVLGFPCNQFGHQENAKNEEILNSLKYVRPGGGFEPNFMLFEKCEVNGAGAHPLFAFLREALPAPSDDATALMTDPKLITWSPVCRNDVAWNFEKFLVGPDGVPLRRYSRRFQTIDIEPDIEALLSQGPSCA
Method in brief: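 NADPH consumption tracked by fluorescence at 340/450 nm between t=0 and t=15 min, room temperature. Final mix: 10 nM GPX1, 100 nM glutathione reductase, 1 mM GSH, 0.5 mM NADPH, 0.5 mM cumene hydroperoxide, 0.01% BSA; 30 min compound–enzyme preincubation.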

[3] = molecular target: Phospholipid hydroperoxide glutathione peroxidase GPX4 (Homo sapiens) (UniProt P36969); assay: Primary qHTS Assay for Inhibitors of Recombinant Selenoprotein Glutathione Peroxidase 4 (GPX4) (AID 1845192); also: nearly all actives have a fitted effect of over 65% in size
Sequence of Phospholipid hydroperoxide glutathione peroxidase GPX4 (Homo sapiens) (P36969 whole entry, looked up): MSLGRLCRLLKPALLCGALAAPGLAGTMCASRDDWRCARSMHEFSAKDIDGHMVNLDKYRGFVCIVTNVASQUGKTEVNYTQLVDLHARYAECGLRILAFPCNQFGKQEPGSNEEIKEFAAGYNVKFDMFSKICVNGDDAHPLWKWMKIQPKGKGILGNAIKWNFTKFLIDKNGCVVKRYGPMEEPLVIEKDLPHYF
Method in brief: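 NADPH consumption followed by fluorescence at 340/450 nm, t=0 and after 15 min at room temperature. Reaction started with cumene hydroperoxide (0.5 mM final) after 30 min compound–GPX4 preincubation; final 200 nM GPX4, 100 nM GR, 1 mM GSH, 0.5 mM NADPH.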

[4] = Quantitative High-Throughput drug screen in 47 multiple myeloma cell lines against the NCATS MIPE library collection: EJM_DSMZ cell viability assay (AID 1918926; also: nearly all actives have a fitted effect of over 30% in size; also: potency is read from the fitted curve at half-maximal effect)
Method in brief: (§1)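 Primary qHTS used for cherry-picking: cells at 500/well, library compounds for 48 h (37C, 5% CO2), luminescent ATP assay.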

[5] = Quantitative High-Throughput drug screen in 47 multiple myeloma cell lines against the NCATS MIPE library collection: AMO1_DSMZ cell viability assay (AID 1918927; also: nearly all actives have a fitted effect of over 30% in size; also: potency is read from the fitted curve at half-maximal effect)
Method in brief: as §1

[6] = Quantitative High-Throughput drug screen in 47 multiple myeloma cell lines against the NCATS MIPE library collection: ARD_JJKsccE7 cell viability assay (AID 1918929; also: potency is read from the fitted curve at half-maximal effect)
Method in brief: as §1

[7] = Quantitative High-Throughput drug screen in 47 multiple myeloma cell lines against the NCATS MIPE library collection: Karpas620_DSMZ cell viability assay (AID 1918959); also: nearly all actives have a fitted effect of over 30% in size; also: potency is read from the fitted curve at half-maximal effect
Method in brief: (§2)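 Myeloma cells (500 per well) were exposed to MIPE 4.0 compounds by pin transfer and incubated 48 hours at 37C, 5% CO2. Viability was read as ATP by CellTiter-Glo luminescence, normalised to DMSO (100%) and media-only (0%) wells.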

[8] = Quantitative High-Throughput drug screen in 47 multiple myeloma cell lines against the NCATS MIPE library collection: KMM1_JCRB cell viability assay (AID 1918960); also: nearly all actives have a fitted effect of over 30% in size; also: potency is read from the fitted curve at half-maximal effect
Method in brief: (§3)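 Each line was plated at 500 cells/well and treated 48 h with library drugs. Viability came from CellTiter-Glo luminescence relative to DMSO and cell-free medium controls.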

[9] = Quantitative High-Throughput drug screen in 47 multiple myeloma cell lines against the NCATS MIPE library collection: Karpas417_ECACC cell viability assay (AID 1918961); conditions: Karpas417 myeloma viability, CellTiter-Glo ATP luminescence, 48 h; viability (% of DMSO): at 45.8 µM (top of the series); also: potency is read from the fitted curve at half-maximal effect
Method in brief: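 CellTiter-Glo ATP luminescence gave viability after 48 h compound treatment at 37C of 500 multiple myeloma cells per well. Normalisation used DMSO-only wells as 100% and media-only wells as 0% viability; primary qHTS of approved and investigational drugs.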

[10] = molecular target: Luciferin 4-monooxygenase (Photinus pyralis) (UniProt P08659); assay: Primary firefly luciferase (FLuc) qHTS assay for identification of artifact compounds. (AID 1845220); conditions: outcome: dose series up to 54.1 µM; also: nearly all actives have a fitted effect of over 60% in size
Method in brief: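 Compounds sat 15 min at room temperature with 10 uM luciferin and 10 uM ATP (pH 7.6 Tris acetate). Firefly luciferase (10 nM final) was then added, and luminescence was read 5 min later. Data normalized to no-enzyme and DMSO controls were Hill-fitted.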

[11] = Primary fluorescence-based thiol-reactive (MSTI) qHTS assay for identification of artifact compounds. (AID 1845221);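 also: thiol-reactive compounds lower the probe fluorescence signal; nearly all actives have a fitted effect of over 65% in size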
Method in brief: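 MSTI probe at 4 uM final in 2% DMSO/PBS pH 7.4; compounds, 1 h at room temperature in dark. Fluorescence Ex/Em 525/598 nm, normalised to Acetyl-MSTI and MSTI, fitted to 4-parameter Hill.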

[12] = system: Nanoluciferase (engineered Oplophorus gracilirostris luciferase); assay: Primary Nanoluciferase (NLuc) qHTS assay for identification of artifact compounds. (AID 1845222)
Method in brief: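 Luminescence from secreted NLuc (filtered, 1:55-diluted S16 cell medium) read 5 min after Nano-Glo substrate; compounds preincubated 15 min, RT. Hill fits of inhibition normalized to DMSO and no-enzyme.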

[13] = Primary redox qHTS assay for identification of artifact compounds. (AID 1845223)
Method in brief: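 Redox-cycling detection via DTT (250 uM final) oxidation coupled to Amplex Red (25 uM)/HRP (250 mU/mL) in HBSS. 15 min preincubation plus 30 min after DTT, room temperature. Ex/Em 525/598 nm; 4-parameter Hill fit against DMSO and 10 uM DA3003.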

[14] = Quantitative High-Throughput drug screen in 47 multiple myeloma cell lines against the NCATS MIPE library collection: FR4_PLB cell viability assay (AID 1918924; also: nearly all actives have a fitted effect of over 35% in size; also: potency is read from the fitted curve at half-maximal effect)
Method in brief: as §2

[15] = Quantitative High-Throughput drug screen in 47 multiple myeloma cell lines against the NCATS MIPE library collection: Delta47_JCRB cell viability assay (AID 1918925; also: nearly all actives have a fitted effect of over 45% in size; also: potency is read from the fitted curve at half-maximal effect)
Method in brief: as §1

[16] = Quantitative High-Throughput drug screen in 47 multiple myeloma cell lines against the NCATS MIPE library collection: ARP1_JJKsccF8 cell viability assay (AID 1918928; also: nearly all actives have a fitted effect of over 40% in size; also: potency is read from the fitted curve at half-maximal effect)
Method in brief: as §3

Measured: Potency

CN(C)CCC=C1c2ccccc2C=Cc2ccccc21
inactive: [1] | [2] | [3] | [4] | [6] | [7] | [8]
active: [5] 23.5 nM

CN1CCC(=C2c3ccccc3C=Cc3ccccc32)CC1
inactive: [1] | [2] | [3] | [6] | [9]

CC[C@@]1(O)C(=O)OCc2c1cc1n(c2=O)Cc2cc3c(CN(C)C)c(O)ccc3nc2-1
active: [14] 2640 nM | [15] 469 nM | [4] 935 nM | [5] 264 nM | [16] 2960 nM | [6] 2640 nM | [7] 3720 nM | [8] 1320 nM | [9] 743 nM
inactive: [1] | [2] | [10] | [11] | [12] | [13]

COc1nc(C)nc(Cl)c1NC1=NCCN1
inactive: [1] | [2] | [3] | [5] | [16] | [6] | [7]

Cc1cc(C(C)(C)C)cc(C)c1CC1=NCCN1
inactive: [1] | [2] | [14] | [4] | [5] | [16] | [6] | [7]

CCN1CCCC1CNC(=O)c1cc(S(=O)(=O)CC)c(N)cc1OC (configuration not stated)
active: [5] 74.3 nM
inactive: [1] | [2] | [14] | [15] | [4] | [16] | [7] | [8]

O=C(Nc1ccc([N+](=O)[O-])cc1Cl)c1cc(Cl)ccc1O
active: [14] 2090 nM | [4] 1870 nM | [5] 526 nM | [16] 1660 nM | [6] 526 nM | [7] 935 nM | [8] 235 nM | [9] 590 nM
inactive: [1] | [2]

Clc1ccc2nsnc2c1NC1=NCCN1
inactive: [1] | [2] | [3] | [4] | [8]

Clc1ccc(C(c2ccccc2Cl)C(Cl)Cl)cc1 (configuration not stated)
inactive: [1] | [2] | [3] | [7]
active: [5] 1870 nM

CC(C(=O)O)c1cccc(C(=O)c2ccccc2)c1 (configuration not stated)
inactive: [1] | [2] | [3] | [5] | [8]

Cc1cnc(C(=O)NCCc2ccc(S(=O)(=O)NC(=O)NC3CCCCC3)cc2)cn1
inactive: [1] | [2] | [3] | [5] | [6] | [7] | [9]
active: [16] 18700 nM | [8] 18700 nM

CC1COc2c(N3CCN(C)CC3)c(F)cc3c(=O)c(C(=O)O)cn1c23 (configuration not stated)
inactive: [1] | [2] | [14] | [4] | [16] | [6] | [7]

CCOC(=O)C(C)(C)Oc1ccc(Cl)cc1
inactive: [1] | [2] | [15] | [4] | [16] | [7] | [8]

CC(C)(C)C(=O)Oc1ccc(S(=O)(=O)Nc2ccccc2C(=O)NCC(=O)O)cc1
inactive: [1] | [2] | [3] | [5] | [16] | [6] | [7]

Nc1c2c(nc3ccccc13)CCCC2
inactive: [1] | [2] | [14] | [4] | [6] | [7] | [8]

Fc1ccc([C@@H]2CCNC[C@H]2COc2ccc3c(c2)OCO3)cc1
inactive: [1] | [2] | [3] | [4] | [6] | [7]

Nc1ccn([C@H]2CC[C@@H](CO)O2)c(=O)n1
inactive: [1] | [2] | [3] | [5] | [16] | [6] | [7] | [8] | [9]

COc1cc2c(c(OC)c1OC)-c1ccc(OC)c(=O)cc1[C@@H](NC(C)=O)CC2
inactive: [1] | [2] | [14] | [4] | [5] | [6] | [7] | [8]
active: [9] 3.3 nM

O=c1[nH]cc(F)c(=O)[nH]1
inactive: [1] | [2] | [3] | [4] | [7]
active: [16] 1870 nM | [8] 10500 nM

O=C1Cc2cc(CCN3CCN(c4nsc5ccccc45)CC3)c(Cl)cc2N1
active: [7] 8330 nM
inactive: [1] | [2] | [10] | [12] | [13]

Nc1nnc(-c2cccc(Cl)c2Cl)c(N)n1
inactive: [1] | [2] | [14] | [4] | [16]

CN(C)c1nc(N(C)C)nc(N(C)C)n1
inactive: [1] | [2] | [3] | [4] | [5] | [6] | [8] | [9]

CC(C)NCC(O)c1ccc(O)c(O)c1 (configuration not stated)
inactive: [1] | [2] | [3]
active: [4] 14800 nM | [5] 5260 nM | [6] 5900 nM | [7] 14800 nM | [8] 2640 nM | [9] 1480 nM

COc1ccc2[nH]cc(CCNC(C)=O)c2c1
active: [5] 235 nM
inactive: [1] | [2] | [3] | [4] | [6] | [7] | [8] | [9]
